Screen size: about 69,000 compounds; about 8,600 (12%) showed an effect of 50% or more. The full list was thinned out, with strong results kept by preference.

This experiment relates to Plasmodium berghei. As to the kind of experiment: Screen against P. berghei liver stage (PbLuc), transformed with Luciferase, at 10uM. Type of experiment: functional, HepG2. Conditions: tested at 10 uM.
Regarding `CCCS(=O)(=O)CCN1CCN(C(C#N)c2ccccc2)CC1` (centres undefined), the INHIBITION worked out at -4.93%.

As to `Cn1cc(C(=O)Nc2ccc3c(c2)N(C(=O)c2ccco2)CC3)nn1`, the INHIBITION is given as 20.1%.

Regarding `O=C(Cn1cnc2ccsc2c1=O)NCCCc1nnc2ccccn12`, the INHIBITION came out at 34.3%.

On to `CCCn1nccc1C(=O)Nc1nc(C)c(C)s1`, for which the INHIBITION was -9.44%.

Regarding `Cc1cc(C(=O)N2C[C@@H]3CC[C@H]2CN(C)C3)ccc1Cl`, the INHIBITION is 18.2%.

For `Cc1cc(COc2ccc(OC3CCCCNC3=O)cc2)on1` (centres undefined), the INHIBITION was -26.1%.

As to `COc1cccc(OCC2CCCN(C(=O)c3cc(C)n[nH]3)C2)c1` (centres undefined), the INHIBITION is listed as 10.5%.

Regarding `CNCC[C@H]1CC(C)(C)Oc2ccc(C)cc21`, the INHIBITION came out at 53%.

On to `CC(C)c1nnc2n1CCN(Cc1cc(Cl)c3c(c1)OCCO3)C2`, for which the INHIBITION came out at 10.1%.

Consider `CC(C)N(Cc1cccnc1)C(=O)CSc1ccc(C#N)cc1`, for which the INHIBITION is given as 2.82%.

For `Cc1cnc(N2CCC3(CC2)CC3CNC(=O)C2CCC2)nc1` (centres undefined), the INHIBITION is 50.7%.

As to `O=C(CN1CCN(CC2CCOc3ccccc3C2)CC1)N1CCCC1` (centres undefined), the INHIBITION is reported as 16.1%.

In the case of `CCN1CCOCC2(CCCN(C(=O)c3cnccn3)C2)C1` (centres undefined), the INHIBITION is given as -8.51%.

On to `COC1CCN(c2cc(C(C)C)nc3ccnn23)C1` (centres undefined), for which the INHIBITION is 7.6%.

Regarding `COc1ccc2cnn(CC(=O)NCC3CCCO3)c(=O)c2c1OC` (centres undefined), the INHIBITION was 34.5%.

Regarding `CNc1nc(C2CCCN(C(=O)C(C)(C)OC)C2)nc2c1CN(C)CC2` (centres undefined), the INHIBITION stood at -12.9%.

On to `Cn1cnc(NC(=O)C2CC(=O)N(c3cccc(F)c3)C2)n1` (centres undefined), for which the INHIBITION is on record as 6.448%.

For `Cc1c(CN(C)C(=O)c2ccnn2C)cnn1C`, the INHIBITION stood at 31.7%.

`CNC(=O)NC(=O)CN1CCCC(Cc2ccccc2OC)C1` (centres undefined): the INHIBITION came to -43.6%.

For `O=C(NCCO)Nc1cnc2cc(Cl)ccc2c1O`, the INHIBITION was found to be 24.4%.

With `CN1CCCC(c2cccc(CCC(=O)NCC3(C)COC3)n2)C1` (centres undefined), the INHIBITION is listed as 13%.

In the case of `CCCOc1ccc(CNc2cncc(-n3cccn3)n2)cc1`, the INHIBITION was found to be 82.6%.

As for `COCCN1CCCc2sc(C(=O)NCC3CCCO3)nc21` (centres undefined), the INHIBITION is -50.8%.

For the molecule `CNS(=O)(=O)c1ccc(CN2CCCC2c2ccc(F)cc2)cc1` (centres undefined), the INHIBITION was 51.3%.

For `CC(C)CC1SCC(=O)Nc2c1cnn2-c1ccc(F)cc1` (centres undefined), the INHIBITION is recorded as 28.4%.

`COc1ccc(COCC(O)CNC(=O)c2cc(C)no2)cc1` (centres undefined): the INHIBITION is 5.03%.

Consider `COc1ccc(CN(C)[C@@H]2CN(C(=O)c3ccccc3)C[C@H]2O)cc1`, for which the INHIBITION amounted to 25.6%.

With `COC(=O)N1CCCCC1C(=O)N1CCN(c2ncccc2C)CC1` (centres undefined), the INHIBITION is recorded as 12.7%.

Regarding `CCN1CCCC(CNC(=O)C2(c3cccc(Cl)c3)CC2)C1` (centres undefined), the INHIBITION was -2.42%.
